Screening results deposited in PubChem by National Center for Advancing Translational Sciences (NCATS).
MCF10A rerep: A quantitative high throughput screen for small molecules that induce DNA re-replication in MCF 10a normal breast cells; AID 624296, 2012; 2.9% of 350,000 active; Potency, µM (top dose mostly 46.1 µM), for inactives: top-dose activity, positive = re-replication, actives largely listed as activators; MCF 10A DNA re-replication, Hoechst nuclear intensity, 48 h; also: % of control where 0% means no effect; nearly all actives have a fitted effect of over 50% in size
SW480 rereplic: A quantitative high throughput screen for small molecules that induce DNA re-replication in SW480 colon adenocarcinoma cells; Potency, µM (doses to about 46.1 µM), without a hit: top-dose re-replication activation, hits mostly activators; 1.8% of 340,000 active; SW480 DNA re-replication, Hoechst DNA content imaging, 48 h; AID 624297, 2012; also: % of control where 0% means no effect; nearly all actives have a fitted effect of over 55% in size
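Treated cells incubate 48 hr (37 C, 5% CO2), are stained 40 min with Hoechst, and nuclear fluorescence is enumerated; a rise in nuclei with high DNA signal marks re-replication.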
KB-V1 cytotox: qHTS assay for MDR1-selective chemotherapeutics: Primary screen using the drug-selected MDR subline cells KB-V1; KB-V1 MDR cells viability, CellTiter-Glo, 72 h; AID 1347076, 2019; Potency, µM (highest dose often 46.1 µM), actives largely listed as cytotoxic; 3.4% of 400,000 active; also: % is scaled to controls: 0 for no effect and ±100 for the full control effect; nearly all actives have a fitted effect of over 60% in size
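KB-V1, DMEM (no phenol red) + 10% FBS; cpd pin-transferred, titration series; 72 h, 37 degrees C; CellTiter-Glo, luminescence. Data normalized, curve-fit.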
PINK1 expr mod: A Quantitative High throughput Screen to Identify Chemical Modulators of PINK1 Expression | PINK1 immunofluorescence, high-content cytometry, 24 h | Potency, µM (series often up to 76.6 µM), without a hit: top-dose activation (PINK1 increase), most hits filed as activators | 0.2% of 410,000 active; active = well fitted activation curve with a large enough effect; inconclusive = small, poorly fitted or top-dose-only effect; cell line not stated here; also: % of control where 0% means no effect; nearly all actives have a fitted effect of over 65% in size
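Readout is PINK1 immunofluorescence, quantified alongside mitochondrial, cell and nuclear markers by laser-scanning microplate cytometry. Cells from a stable line were exposed to compound titrations (5 concentrations) for 24 hours, with CCCP controls.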
KB-3-1 cytotox: qHTS assay for MDR1-selective chemotherapeutics: Primary screen using the parental adenocarcinoma cell KB-3-1 | KB-3-1 viability, CellTiter-Glo ATP luminescence, 72 h | Potency, µM (titrated, usually from 46.1 µM), hits mostly cytotoxic | 1.4% of 400,000 active | AID 1347075, 2019; also: % is scaled to controls: 0 for no effect and ±100 for the full control effect; nearly all actives have a fitted effect of over 60% in size
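Cytotoxicity in the drug-sensitive parental line KB-3-1 was scored as loss of CellTiter-Glo luminescence following 72 h incubation with compound. Values come from curve fitting of normalized concentration-response data.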
Active calls of the source: *; i = inactive; ? = inconclusive; / = no result given; [ ] = remark or other dose. Compounds with a hit are over-represented: about 6.7% of the library has one in this group of screens. Unless noted, calls follow the shape of the dose curve; as a rule, active = well fitted curve in the direction sought with a large enough effect; inconclusive = small, poorly fitted or top-dose-only effect, or another doubt; inactive = no such curve, though single readings can be large; an effect the other way counts as inactive or inconclusive. Potency is read from the fitted curve at half-maximal effect.

SMILES	MCF10A rerep	SW480 rereplic	KB-V1 cytotox	PINK1 expr mod	KB-3-1 cytotox
COc1ccc(NC(=O)CSc2nnc(-c3ccco3)n2N)cc1Cl	-1%	-23%	i	1%	i
CCC(=O)Nc1ccc2c(c1)C(=O)N(C1CCCCC1)C2=O	2%	0%	i	3.5µM*	i
CCOC(=O)Cn1c(S(=O)(=O)Cc2ccc(F)cc2)nc(-c2ccccc2)c1-c1ccccc1	-3%	-1%	i	2%[38.3 µM]	i
Cc1ccnc(NC(=S)N2CCN(c3ccc(C#N)cc3)CC2)c1	/	/	i	/	i
CC(C)NC(=O)N1CCCC2(CCN(C(=O)c3cc(C(F)(F)F)cc(C(F)(F)F)c3)CC2)C1	/	/	/	0%	/
CC(SCc1ccccc1)C(=O)Nc1ccc2c(c1)OCO2 (configuration not stated)	1%	-9%	18µM*	-2%	i
C(=C\c1c[nH]c2ccccc12)/c1ccnc2ccccc12	/	/	i	1%	i
O=C(CCN1C(=O)/C(=C\c2ccccc2F)SC1=S)N1CCOCC1	/	/	i	1%	i
Cc1ccc(-n2c(Cc3cccn3C)nnc2SCC(=O)N2CCc3ccccc32)cc1	6%	8%	6.5µM*	3%[38.3 µM]	i
COc1cccc(C(=O)N2c3cc(C)ccc3C(C)(c3ccccc3)CC2(C)C)c1 (configuration not stated)	/	/	?	5%	i
CN(C)c1nc2cc(Cl)ccc2cc1CN(Cc1ccc2c(c1)OCO2)C(=O)c1ccoc1	/	/	/	3%	/
N#CCSc1nc(Nc2ccc3c(c2)OCO3)c2ccccc2n1	?	1%	15µM*	1%[38.3 µM]	i
CC1CCN(C(=O)COC(=O)c2cc(Cl)c3c(c2)OCO3)CC1	-2%	-1%	21µM*	2%	i
Cn1c(=O)c2[nH]c(CCC3CCCC3)nc2n(C)c1=O	-2%	-2%	23µM*	-3%	i
Cc1ccc2nc(-c3ccc(SCC(=O)Nc4nnc(C)s4)nc3)[nH]c2c1	18µM*	?	i	-4%	i
COc1ccc(-c2nnc3ccc(SCC(=O)N4CCCCCC4)nn23)cc1OC	5%	-4%	i	1%	i
Cc1ccc(NC(=O)c2cc(NC(=O)c3ccccc3C(=O)O)ccc2N2CCCCC2)cc1	-54%	-15%	i	0%	i
COc1cccc(NC(=O)Nc2ccccc2SC)c1	6%	2%	i	2%	i
CCOC(=O)c1c(-c2ccccc2)csc1NC(=O)/C(C#N)=C/c1ccc(O)c(OC)c1	21µM*	?	i	15%	i
COC(=O)c1[nH]c2ccc(F)cc2c1NS(=O)(=O)c1ccc(OC)cc1	7.3µM*	4.6µM*	7.3µM*	6%	2.6µM*
O=C(CSc1nnc(-c2ccncc2)n1Cc1ccco1)Nc1cccc(O)c1	4%	-20%	?	-3%	i
O=C(NCc1ccc2c(c1)OCO2)C1CCN(c2ccc(S(=O)(=O)N3CCCC3)cc2)CC1	2%	6%	2.6µM*	2%	?
C#CC1(NC(=S)Nc2cccc(OC)c2)CCCCC1	/	/	i	1%	i
O=C(COc1ccc(Cl)cc1Br)NCC(c1ccco1)N1CCCC1 (configuration not stated)	11%	-4%	5.8µM*	1%	i
COc1ccc(NC(=O)CN(C)C(=O)c2cc(-c3ccccc3)nc3ccccc23)cc1	?	-1%	?	-1%	i
SMILES	MCF10A rerep	SW480 rereplic	KB-V1 cytotox	PINK1 expr mod	KB-3-1 cytotox
CN1CCC(N(C)C(=O)/C=C/c2cn(-c3ccccc3)nc2-c2cccs2)CC1	?	3%	21µM*	-2%	i
CCOC(=O)N1CCc2c(sc3c2C(=O)NC(c2ccc(C(=O)OC)cc2)N3)C1 (configuration not stated)	/	/	i	0%	i
CC(C)c1c(C(=O)NCCN2CCOCC2)cnn1-c1nccc(-c2cccs2)n1	/	/	/	0%	/
Cc1ccc(Cn2c(C)c(CNCC(C)c3ccccc3)c(C(=O)O)c2C)cc1 (configuration not stated)	/	/	?	1%	i
Cc1ccccc1N1C(=O)CN(Cc2sccc2C)C1=S	10%	?	3.3µM*	0%	?
COc1ccc(-n2nc3cc(C)c(N)cc3n2)cc1Cl	3.3µM*	15µM*	i	6%	i
COc1ccc(N/C=C/C(=O)c2ccccc2)cc1	2%	0%	i	2%	i
CC(C)c1ccc(S(=O)(=O)/N=C2/C=C(Sc3ncn[nH]3)C(=O)c3ccccc32)cc1	3.3µM*	10µM*	?	-1%	i
CCCC(=O)N(CCc1ccc(OC)cc1)Cc1nc2ccccc2c(=O)[nH]1	5%	-2%	15µM*	9%[38.3 µM]	i
CCN1/C(=C\c2ccc3cc(C)ccc3[n+]2CC)Sc2cc(C)c(C)cc21	?	2%	i	?	?
CN(CCN1CCOCC1)C(=O)C1CCC(=O)N(Cc2ccc(Cl)cc2)C1 (configuration not stated)	/	/	i	0%	i
Cc1ccc(C(=O)Nc2c(-c3cccs3)nc3cc(C)ccn23)cc1	0%	-4%	i	4%[38.3 µM]	i
CC(O)CNCc1ccc(-c2ccccc2)cc1 (configuration not stated)	?	?	i	-1%[38.3 µM]	i
CCOC(=O)C1=CCN(S(=O)(=O)c2ccccc2C)C1c1cccc(Br)c1 (configuration not stated)	/	/	?	3%	i
Cc1[nH]n2c(=O)cc(-c3ccc(Cl)cc3)nc2c1-c1ccccc1	/	/	i	9%	?
CCOC(=O)c1[nH]c(C)c(C(=O)c2cc(F)ccc2F)c1C	1.2µM*	1µM*	?	?	0.92µM*
O=C(Cn1cc(SCc2c(F)cccc2Cl)c2ccccc21)N1CCCCCC1	/	/	/	3%	/
Cc1cccc(N2N=C(C(=O)Nc3ccc(Cl)c(S(=O)(=O)N4CCOCC4)c3)CCC2=O)c1	-46%	4%	/	0%	/
O=C(CSc1nnc(NC(=O)c2ccccc2[N+](=O)[O-])s1)NC1CCCC1	1%	2%	i	0%	i
